Measured values as given in PubChem BioAssay (Tox21).
Results filed as inconclusive are left out. The source made the active and inactive calls. The call rests on the fitted dose curve.

Assays:
[1] = target: Acetylcholinesterase (Homo sapiens) (UniProt P22303); test: Acetylcholinesterase (AChE) small molecule antagonists: colormetric cell-based qHTS assay (AID 1347395); conditions: SH-SY5Y cells AChE activity, colorimetric (Ellman); series mostly up to 115 µM; further: nearly all actives have a fitted effect of over 30% in size; further: potency means the concentration at half of the fitted maximal effect
Acetylcholinesterase (Homo sapiens), sequence (P22303 whole entry, looked up): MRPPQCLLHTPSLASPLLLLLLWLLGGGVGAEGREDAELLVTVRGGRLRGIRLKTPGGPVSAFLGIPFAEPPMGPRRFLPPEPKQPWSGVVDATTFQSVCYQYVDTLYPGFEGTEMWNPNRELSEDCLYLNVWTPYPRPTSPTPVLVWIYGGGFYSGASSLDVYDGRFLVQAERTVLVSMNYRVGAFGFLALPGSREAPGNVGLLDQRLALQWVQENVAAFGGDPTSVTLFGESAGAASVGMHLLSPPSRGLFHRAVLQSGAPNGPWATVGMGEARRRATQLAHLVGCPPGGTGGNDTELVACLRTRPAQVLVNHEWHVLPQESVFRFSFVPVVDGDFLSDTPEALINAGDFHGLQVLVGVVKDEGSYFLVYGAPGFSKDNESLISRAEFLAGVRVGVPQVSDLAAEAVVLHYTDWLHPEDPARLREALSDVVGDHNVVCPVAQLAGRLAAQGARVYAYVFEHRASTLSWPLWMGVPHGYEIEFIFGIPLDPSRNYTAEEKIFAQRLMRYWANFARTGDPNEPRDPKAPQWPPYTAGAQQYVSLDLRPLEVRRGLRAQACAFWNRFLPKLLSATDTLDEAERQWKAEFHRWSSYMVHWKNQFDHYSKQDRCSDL
Method in brief: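 Colorimetric readout: DTNB quantifies thiocholine from acetylthiocholine hydrolysed by endogenous AChE of SH-SY5Y cells (2,000/well, plated overnight). Compound pretreatment 30 min, substrate incubation 90 min, both 37 C.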

[2] = target: Acetylcholinesterase (Homo sapiens) (UniProt P22303); test: Acetylcholinesterase (AChE) small molecule antagonists: enzyme-based qHTS assay (AID 1347397); conditions: Potency: AChE enzyme activity inhibition; outcome: AChE enzyme activity inhibition; series mostly up to 115 µM; further: nearly all actives have a fitted effect of over 55% in size
Method in brief: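 rhAChE 50 mU/mL (dispensed) + cpd or DMSO, 30 min RT; add DTNB/acetylthiocholine cocktail, 10 min RT; colorimetric thiocholine readout. qHTS, 1536-well format.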

[3] = target: Acetylcholinesterase (Homo sapiens) (UniProt P22303); test: Acetylcholinesterase (AChE) small molecule antagonists: fluorescence cell-based qHTS assay (AID 1347398); conditions: SH-SY5Y cells; Potency: AChE activity; outcome: AChE activity; series mostly up to 115 µM; further: nearly all actives have a fitted effect of over 50% in size; further: potency means the concentration at half of the fitted maximal effect
Method in brief: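 Read-out is Thiolite Green fluorescence at Ex/Em = 490/520 nm, formed by reaction with thiocholine released when cellular AChE in SH-SY5Y cells hydrolyzes acetylthiocholine. Compounds were preincubated 30 min at 37 C before substrate.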

[4] = target: Acetylcholinesterase (Homo sapiens) (UniProt P22303); test: Acetylcholinesterase (AChE) small molecule antagonists: enzyme-based qHTS assay with human liver microsomes (AID 1347399); conditions: Potency: qHTS inhibition; outcome: qHTS inhibition; series mostly up to 115 µM; further: nearly all actives have a fitted effect of over 60% in size
Method in brief: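 Recombinant human AChE (50 mU/mL in the enzyme mix) and human liver microsomes (0.25 mg/mL final) were preincubated with compound and NADPH (0.25 mg/mL final) for 30 min at 37 C. Acetylthiocholine/DTNB was then added; thiocholine was read colorimetrically after 10 min at room temperature.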
On the % scale 0 is the no-effect control and ±100 the full control effect.

CO[Si](CCCOCC1CO1)(OC)OC (stereo not given)
inactive: Potency [1] | Potency [2] | Potency [3] | Potency [4]

CS(=O)(=O)OCCCCOS(C)(=O)=O
inactive: Potency [1] | Potency [2] | Potency [3] | Potency [4]

CCCCOC(=O)CC#N
inactive: Potency [1] | Potency [2] | Potency [3] | Potency [4]

Nc1[nH]c(=O)ncc1F
inactive: Potency [1] | Potency [2] | Potency [3] | Potency [4]

Cc1ccc(S(=O)(=O)NC2CCCCC2)cc1
inactive: Potency [1] | Potency [2] | Potency [3] | Potency [4]

CCCCC(CC)CN1CN(CC(CC)CCCC)CC(C)(N)C1 (stereo not given)
inactive: Potency [1] | Potency [2] | Potency [3] | Potency [4]

CC(C)c1ccc(C(=O)N=C(N)N)cc1S(C)(=O)=O
inactive: outcome [1] | outcome [2] | outcome [3] | outcome [4]

CCOC(=O)COC(=O)c1ccccc1C(=O)OCC
inactive: Potency [1] | Potency [2] | Potency [3] | Potency [4]

O=C(O)c1ccccc1Nc1cccc(C(F)(F)F)c1
inactive: Potency [1] | Potency [2] | Potency [3] | Potency [4]

C=C(C)C1CC=C(C)C(OC(C)=O)C1 (stereo not given)
inactive: Potency [1] | Potency [2] | Potency [3] | Potency [4]

CCCCCCCCNC
inactive: Potency [1] | Potency [2] | Potency [3] | Potency [4]

CCCCCCCCOS(=O)(=O)O
inactive: Potency [1] | Potency [2] | Potency [3] | Potency [4]

CC(=O)N(CC(O)CO)c1c(I)c(C(=O)NCCO)c(I)c(C(=O)NCC(O)CO)c1I (stereo not given)
inactive: Potency [1] | Potency [2] | Potency [3] | Potency [4]

Cn1ccc2cc3c(cc21)CCN3C(=O)Nc1cccnc1
inactive: activity, negative = inhibition [1] -3.7% [at 23.6 µM] | activity change, negative = inhibition [2] -19.7% [at 23.6 µM] | activity change, negative = inhibition [3] -28.9% [at 23.8 µM] | activity change, negative = inhibition [4] 2.86% [at 23.6 µM]

Nc1ccc(Oc2ccc(Cl)cc2)cc1
inactive: Potency [1] | Potency [2] | Potency [3] | Potency [4]

O=C(Cl)c1ccc(F)c(Cl)c1
inactive: Potency [1] | Potency [2] | Potency [3] | Potency [4]

S=C([S-])NCCNC(=S)[S-].S=C([S-])NCCNC(=S)[S-].[Mn+2].[Zn+2]
active: Potency [1] 30.9 µM | Potency [3] 30.9 µM
inactive: Potency [2] | Potency [4]

COc1cc(C)ccc1O
inactive: Potency [1] | Potency [2] | Potency [3] | Potency [4]

CCC(C)(CCC(C)C)C(=O)[O-].CCC(C)(CCC(C)C)C(=O)[O-].[Zn+2] (stereo not given)
inactive: Potency [1] | Potency [2] | Potency [3] | Potency [4]

NC(=O)Nc1nc2ccccc2[nH]1
inactive: Potency [1] | Potency [2] | Potency [3] | Potency [4]

Cc1ncc(CO)c(CN)c1O
inactive: Potency [1] | Potency [2] | Potency [3] | Potency [4]

c1ccsc1
inactive: Potency [1] | Potency [2] | Potency [3] | Potency [4]

CC(CCO)CCCC(C)(C)O (stereo not given)
inactive: Potency [1] | Potency [2] | Potency [3] | Potency [4]

O=C1c2ccccc2C(=O)C1c1ccc2ccccc2n1
inactive: Potency [1] | Potency [2] | Potency [3] | Potency [4]

OCCN(CCO)c1ccccc1
inactive: Potency [1] | Potency [2] | Potency [3] | Potency [4]

CCOc1cc([N+](=O)[O-])c(OCC)cc1N1CCOCC1
inactive: Potency [1] | Potency [2] | Potency [3] | Potency [4]

CN(C)N=Nc1ccccc1
inactive: Potency [1] | Potency [2] | Potency [3] | Potency [4]

CC(=O)Nc1ccc(C)cc1C
inactive: Potency [1] | Potency [2] | Potency [3] | Potency [4]

CC(CC=O)c1ccccc1 (stereo not given)
inactive: Potency [1] | Potency [2] | Potency [3] | Potency [4]

CCN1CN(CC)CN(CC)C1
inactive: Potency [1] | Potency [2] | Potency [3] | Potency [4]

CC(C)(O)C#CC(C)(C)O
inactive: Potency [1] | Potency [2] | Potency [3] | Potency [4]

CC(=O)OC(C(=O)c1ccccc1)c1ccccc1 (stereo not given)
inactive: Potency [1] | Potency [2] | Potency [3] | Potency [4]

C=CCCC(=O)/C=C/C1C(C)=CCCC1(C)C (stereo not given)
inactive: Potency [1] | Potency [2] | Potency [3] | Potency [4]

C=CC(=O)OCC(CO)(COCC(COC(=O)C=C)(COC(=O)C=C)COC(=O)C=C)COC(=O)C=C
inactive: Potency [1] | Potency [2] | Potency [3] | Potency [4]

Cc1ccccc1N=C(N)Nc1ccccc1C
inactive: Potency [1] | Potency [2] | Potency [3] | Potency [4]

COc1ccc(C(=O)/C(Br)=C\C(=O)O)cc1
inactive: Potency [1] | Potency [2] | Potency [3] | Potency [4]

CC1=C(O)C(=O)CO1
inactive: Potency [1] | Potency [2] | Potency [3] | Potency [4]

CC1OC1C1CCC2(C)OC2C1 (stereo not given)
inactive: Potency [1] | Potency [2] | Potency [3] | Potency [4]

Cc1ccc(C(=O)O)cc1[N+](=O)[O-]
inactive: Potency [1] | Potency [2] | Potency [3] | Potency [4]

O=C1O[C@@H]2[C@@H](O)[C@H](O)O[C@@H]2[C@H]1O
inactive: Potency [1] | Potency [2] | Potency [3] | Potency [4]

COc1ccc2nc(S(=O)Cc3ncc(C)c(OC)c3C)[nH]c2c1 (stereo not given)
inactive: Potency [1] | Potency [2] | Potency [3] | Potency [4]

C=CC(=O)OCCOC(=O)C=C
inactive: Potency [1] | Potency [2] | Potency [3] | Potency [4]

CCCCCCCCCCCCCC
inactive: Potency [1] | Potency [2] | Potency [3] | Potency [4]

Nc1ccc(Nc2ccccc2)cc1
inactive: Potency [1] | Potency [2] | Potency [3] | Potency [4]

CC(O)C(=O)O (stereo not given)
inactive: Potency [1] | Potency [2] | Potency [3] | Potency [4]

O=C1Nc2cc(Cl)ccc2Oc2ccccc21
inactive: Potency [1] | Potency [2] | Potency [3] | Potency [4]

COC(CC(C)CCCC(C)(C)O)OC (stereo not given)
inactive: Potency [1] | Potency [2] | Potency [3] | Potency [4]

CN(C)CCCN(C)CCCN(C)C
inactive: Potency [1] | Potency [2] | Potency [3] | Potency [4]

Nc1cc([N+](=O)[O-])cc(Cl)c1O
inactive: Potency [1] | Potency [2] | Potency [3] | Potency [4]

CC1=C(C/C=C(\C)CCC[C@H](C)CCC[C@H](C)CCCC(C)C)C(=O)c2ccccc2C1=O
inactive: Potency [1] | Potency [2] | Potency [3] | Potency [4]

CO/N=C(/C(=O)N[C@@H]1C(=O)N2C(C(=O)O)=C(COC(N)=O)CS[C@H]12)c1ccco1
inactive: Potency [1] | Potency [2] | Potency [3] | Potency [4]

O=S1(=O)CCCO1
inactive: Potency [1] | Potency [2] | Potency [3] | Potency [4]

CO[C@@H]1[C@@H](OC)[C@H](C)[C@@](O)(CC(=O)O)O[C@H]1[C@H](C)[C@H]1O[C@@]2(CC[C@@](C)([C@H]3CC[C@@](C)([C@@H]4O[C@@H]([C@H]5O[C@](C)(O)[C@H](C)C[C@@H]5C)C[C@@H]4OC4C[C@H](OC)[C@@H](OC)[C@H](C)O4)O3)O2)C[C@H](O)[C@H]1C (stereo not given in full)
inactive: Potency [1] | Potency [2] | Potency [3] | Potency [4]

NC(=O)C(=O)N/N=C/c1ccc([N+](=O)[O-])o1
inactive: Potency [1] | Potency [2] | Potency [3] | Potency [4]

O=C(Oc1ccccc1)Oc1ccccc1
inactive: Potency [1] | Potency [2] | Potency [3] | Potency [4]

CC(C)NC(=O)c1ccccc1N
inactive: Potency [1] | Potency [2] | Potency [3] | Potency [4]

Cc1ccc(C=O)cc1
inactive: Potency [1] | Potency [2] | Potency [3] | Potency [4]

CC1(C)OC[C@@H](COC(=O)CCc2ccc(OC[C@@H](O)CNCCNC(=O)N3CCOCC3)cc2)O1
inactive: Potency [1] | Potency [2] | Potency [3] | Potency [4]

CC(C)(C)C(=O)C(Oc1ccc(Cl)cc1)n1ccnc1 (stereo not given)
inactive: Potency [1] | Potency [2] | Potency [3] | Potency [4]

CC(C)(C)S
inactive: Potency [1] | Potency [2] | Potency [3] | Potency [4]
